# The supplement of paper PMC10849652
# The full data set covers some 7,900 targets. This sample favours those with a hit. About 0.6% of all pairs of compound and target were hits. Unmarked numbers belong to inactive results.
# Key:
# Assay in all cases: log2 fold change, soluble protein after heating vs DMSO (PISA); higher = thermal stabilisation; K562 cells, 10 uM, 30 min; active = over 0.2 and 3.5 SD of the protein, either way, in both replicates (recomputed)
# [1] = compound: C1COCCN1CCN2C3=CC=CC=C3N=C2NC(=O)C4=CC(=CC=C4)[N+](=O)[O-] [IRAK-1-4 Inhibitor I]
# Method in brief: (§1)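 K562 cells at 2×10^6 cells/mL were treated with 10 μM compound for 30 min. Aliquots were heated for 3 min across 48°C-58°C, pooled, and extracted in PBS with 0.5% NP-40 at 4°C; soluble protein was the supernatant after 21,000xg for 90 min. Soluble protein was quantified by TMTpro 16plex LC-MS/MS with channel sums equalised, and reported as log2 fold change in thermal stability against DMSO controls, with values from duplicates.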
# [2] = compound: C=CC(=O)N1CCC[C@@H](n2nc(-c3ccc(Oc4ccccc4)cc3)c3c(N)ncnc32)C1 [ibrutinib]
# Method in brief: as §1
# [3] = compound: CC(=O)c1cnc2ccc(-c3cc(Cl)c(O)c(Cl)c3)nc2c1N[C@H]1CC[C@H](CN(C)C)CC1
# Method in brief: as §1
# [4] = compound: CC(C)(C)Cn1c(N)nc2ccc(-c3[nH]c(C(C)(C)C)nc3-c3ccc(F)cc3)nc21 [ralimetinib]
# Method in brief: as §1
# [5] = compound: CC(C)(O)CC(=O)NCCn1ccc2ncnc(Nc3ccc(Oc4cccc(C(F)(F)F)c4)c(Cl)c3)c21
# Method in brief: as §1
# [6] = compound: CC(C)C1=C2N=C(C=C(N2N=C1)NCC3=CC=CC=C3)NCCCCCCN
# Method in brief: as §1
# [7] = compound: CC(C)C[C@@H](C=O)NC(=O)[C@H](CC(C)C)NC(=O)[C@H](CC(C)C)NC(=O)OCc1ccccc1
# Method in brief: as §1
# [8] = compound: CC(C)N(C[C@H]1O[C@@H](n2cnc3c(N)ncnc32)[C@H](O)[C@@H]1O)[C@H]1C[C@@H](CCc2nc3cc(C(C)(C)C)ccc3[nH]2)C1 [pinometostat]
# Method in brief: as §1
# [9] = compound: CC1=C(C(CC(=O)N1)C2=CC=C(C=C2)C(F)(F)F)C(=O)NC3=C(C=C4C(=C3)C=NN4)F
# Method in brief: as §1
# [10] = compound: CC1=C(C2=C(C=C1)C(=O)C3=CC=CC=C3N2CCCN)C
# Method in brief: as §1
# [11] = compound: CC1=C(C=C(C=C1)NC(=O)C2=CC(=CC=C2)C(C)(C)C#N)NC3=CC4=C(C=C3)N=CN(C4=O)C
# Method in brief: as §1
# [12] = compound: CC1=C(C=C(C=C1)NC(=O)C2=CC(=CC=C2)N(C)C)NC(=O)C3=CC=C(C=C3)O
# Method in brief: as §1
# [13] = compound: CC1=CC=C(C=C1)SC2=C3C=C(SC3=CN=C2)C(=O)N
# Method in brief: as §1
# [14] = compound: CC1=NC(=CC=C1)C2=C(N=C(N2)C(C)(C)C)C3=CC4=NC=CN=C4C=C3
# Method in brief: as §1
# [15] = compound: CCCCN(Cc1ccc(C(=O)NO)cc1)C(=O)Nc1ccccc1 [Nexturastat A]
# Method in brief: as §1
# [16] = compound: CCCS(=O)(=O)Nc1ccc(F)c(C(=O)c2c[nH]c3ncc(-c4ccc(Cl)cc4)cc23)c1F [vemurafenib]
# Method in brief: as §1
# [17] = compound: CCCS(=O)(=O)Nc1ccc(F)c(C(=O)c2c[nH]c3ncc(Cl)cc23)c1F
# Method in brief: as §1
# [18] = compound: CCCc1cc(C)[nH]c(=O)c1CNC(=O)c1cc(-c2ccnc(N3CCN(C)CC3)c2)cc2c1cnn2C(C)C
# Method in brief: as §1
# [19] = compound: CCN(CC)Cc1ccc2cc(COC(=O)Nc3ccc(C(=O)NO)cc3)ccc2c1 [givinostat]
# Method in brief: as §1
# [20] = compound: CCN(CCCOc1ccc2c(Nc3cc(CC(=O)Nc4cccc(F)c4)[nH]n3)ncnc2c1)CCOP(=O)(O)O [barasertib]
# Method in brief: as §1
# Chain of UniProt O60488 (O60488 whole entry, looked up): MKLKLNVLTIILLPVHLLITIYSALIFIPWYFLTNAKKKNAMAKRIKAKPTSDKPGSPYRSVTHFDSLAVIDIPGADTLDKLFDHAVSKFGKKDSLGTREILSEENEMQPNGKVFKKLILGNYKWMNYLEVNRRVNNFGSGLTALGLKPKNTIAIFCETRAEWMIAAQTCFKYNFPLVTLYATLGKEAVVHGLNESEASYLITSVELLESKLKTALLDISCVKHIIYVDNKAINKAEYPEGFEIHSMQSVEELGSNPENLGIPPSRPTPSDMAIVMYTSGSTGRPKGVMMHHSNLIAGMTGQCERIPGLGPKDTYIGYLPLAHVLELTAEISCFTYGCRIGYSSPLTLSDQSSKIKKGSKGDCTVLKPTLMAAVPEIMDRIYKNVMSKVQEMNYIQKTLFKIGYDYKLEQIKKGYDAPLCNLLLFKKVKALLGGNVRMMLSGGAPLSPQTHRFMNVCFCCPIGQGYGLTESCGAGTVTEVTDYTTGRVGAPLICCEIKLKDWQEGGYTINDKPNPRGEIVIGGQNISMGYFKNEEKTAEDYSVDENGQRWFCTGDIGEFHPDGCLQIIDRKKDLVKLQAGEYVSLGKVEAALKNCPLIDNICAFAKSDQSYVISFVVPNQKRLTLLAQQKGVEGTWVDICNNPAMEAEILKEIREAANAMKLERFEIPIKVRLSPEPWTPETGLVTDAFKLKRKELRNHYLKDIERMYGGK
# Chain of UniProt Q7Z3C6 (Q7Z3C6 whole entry, looked up): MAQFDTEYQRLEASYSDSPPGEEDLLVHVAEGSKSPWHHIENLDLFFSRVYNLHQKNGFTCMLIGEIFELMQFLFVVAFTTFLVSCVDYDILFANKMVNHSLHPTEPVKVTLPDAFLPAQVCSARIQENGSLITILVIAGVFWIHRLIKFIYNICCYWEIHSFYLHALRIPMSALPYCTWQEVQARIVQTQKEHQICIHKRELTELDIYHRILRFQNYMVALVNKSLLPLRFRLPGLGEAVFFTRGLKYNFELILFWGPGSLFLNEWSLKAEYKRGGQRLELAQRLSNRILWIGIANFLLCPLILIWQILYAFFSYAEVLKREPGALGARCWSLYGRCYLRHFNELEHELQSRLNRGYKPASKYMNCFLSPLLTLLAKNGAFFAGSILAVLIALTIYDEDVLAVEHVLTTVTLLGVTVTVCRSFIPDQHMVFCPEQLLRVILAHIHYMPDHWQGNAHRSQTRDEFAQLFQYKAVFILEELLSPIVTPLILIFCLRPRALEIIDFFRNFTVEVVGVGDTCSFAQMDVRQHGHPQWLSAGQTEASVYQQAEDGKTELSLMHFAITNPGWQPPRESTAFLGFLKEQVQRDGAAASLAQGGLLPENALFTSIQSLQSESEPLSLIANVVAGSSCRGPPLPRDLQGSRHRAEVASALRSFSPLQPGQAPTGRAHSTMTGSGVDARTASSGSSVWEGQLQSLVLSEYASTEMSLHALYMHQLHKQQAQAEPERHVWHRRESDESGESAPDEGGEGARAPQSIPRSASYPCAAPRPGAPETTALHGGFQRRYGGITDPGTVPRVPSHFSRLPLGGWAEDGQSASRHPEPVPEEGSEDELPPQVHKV
# Chain of UniProt O95870 (O95870 whole entry, looked up): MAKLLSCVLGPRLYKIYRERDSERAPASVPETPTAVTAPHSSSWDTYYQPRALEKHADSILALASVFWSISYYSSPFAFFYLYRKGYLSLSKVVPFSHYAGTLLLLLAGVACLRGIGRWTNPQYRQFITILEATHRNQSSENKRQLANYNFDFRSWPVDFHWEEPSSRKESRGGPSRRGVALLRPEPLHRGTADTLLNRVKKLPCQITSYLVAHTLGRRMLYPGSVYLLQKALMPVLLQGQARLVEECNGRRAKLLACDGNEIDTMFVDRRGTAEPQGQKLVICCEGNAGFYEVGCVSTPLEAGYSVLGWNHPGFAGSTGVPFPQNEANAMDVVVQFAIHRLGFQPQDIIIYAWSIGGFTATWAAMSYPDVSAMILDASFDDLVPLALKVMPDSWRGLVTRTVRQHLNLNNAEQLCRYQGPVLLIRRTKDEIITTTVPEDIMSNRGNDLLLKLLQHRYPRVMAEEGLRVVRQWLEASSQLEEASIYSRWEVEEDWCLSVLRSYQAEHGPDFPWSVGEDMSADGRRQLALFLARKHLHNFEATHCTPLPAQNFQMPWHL
# Chain of UniProt Q9NRZ7 (Q9NRZ7 whole entry, looked up): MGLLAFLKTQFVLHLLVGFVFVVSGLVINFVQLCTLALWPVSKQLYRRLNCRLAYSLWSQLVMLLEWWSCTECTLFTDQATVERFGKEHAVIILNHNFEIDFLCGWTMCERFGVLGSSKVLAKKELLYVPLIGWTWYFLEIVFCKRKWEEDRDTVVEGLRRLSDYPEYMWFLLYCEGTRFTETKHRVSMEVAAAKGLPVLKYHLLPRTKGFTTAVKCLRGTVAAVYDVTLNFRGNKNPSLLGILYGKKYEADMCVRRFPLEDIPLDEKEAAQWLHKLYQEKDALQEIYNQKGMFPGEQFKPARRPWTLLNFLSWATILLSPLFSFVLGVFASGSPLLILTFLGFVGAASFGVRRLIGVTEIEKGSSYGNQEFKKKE
# Chain of UniProt P53367 (P53367 whole entry, looked up): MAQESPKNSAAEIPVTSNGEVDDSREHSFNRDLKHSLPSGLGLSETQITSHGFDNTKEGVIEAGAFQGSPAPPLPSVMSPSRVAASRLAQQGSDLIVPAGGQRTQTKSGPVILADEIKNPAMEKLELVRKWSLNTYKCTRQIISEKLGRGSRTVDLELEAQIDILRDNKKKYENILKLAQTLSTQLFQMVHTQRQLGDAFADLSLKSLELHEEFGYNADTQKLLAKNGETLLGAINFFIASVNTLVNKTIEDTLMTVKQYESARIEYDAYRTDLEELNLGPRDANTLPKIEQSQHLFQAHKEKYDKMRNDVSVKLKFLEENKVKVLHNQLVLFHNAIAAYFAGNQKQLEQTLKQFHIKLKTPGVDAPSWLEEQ
# Chain of UniProt Q9UI12 (Q9UI12 whole entry, looked up): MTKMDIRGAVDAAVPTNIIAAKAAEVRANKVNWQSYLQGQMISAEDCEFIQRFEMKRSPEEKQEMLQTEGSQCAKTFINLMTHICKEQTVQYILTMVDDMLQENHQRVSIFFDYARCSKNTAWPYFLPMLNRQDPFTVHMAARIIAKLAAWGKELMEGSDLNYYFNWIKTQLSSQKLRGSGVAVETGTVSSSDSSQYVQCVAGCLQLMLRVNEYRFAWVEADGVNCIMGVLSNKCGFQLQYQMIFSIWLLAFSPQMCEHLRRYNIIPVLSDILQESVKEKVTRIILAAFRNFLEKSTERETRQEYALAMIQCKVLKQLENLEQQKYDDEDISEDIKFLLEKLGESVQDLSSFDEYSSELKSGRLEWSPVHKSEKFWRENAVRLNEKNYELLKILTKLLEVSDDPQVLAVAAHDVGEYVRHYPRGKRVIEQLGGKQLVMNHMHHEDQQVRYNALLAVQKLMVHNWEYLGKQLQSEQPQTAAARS
# Chain of UniProt Q9NSY1 (Q9NSY1 whole entry, looked up): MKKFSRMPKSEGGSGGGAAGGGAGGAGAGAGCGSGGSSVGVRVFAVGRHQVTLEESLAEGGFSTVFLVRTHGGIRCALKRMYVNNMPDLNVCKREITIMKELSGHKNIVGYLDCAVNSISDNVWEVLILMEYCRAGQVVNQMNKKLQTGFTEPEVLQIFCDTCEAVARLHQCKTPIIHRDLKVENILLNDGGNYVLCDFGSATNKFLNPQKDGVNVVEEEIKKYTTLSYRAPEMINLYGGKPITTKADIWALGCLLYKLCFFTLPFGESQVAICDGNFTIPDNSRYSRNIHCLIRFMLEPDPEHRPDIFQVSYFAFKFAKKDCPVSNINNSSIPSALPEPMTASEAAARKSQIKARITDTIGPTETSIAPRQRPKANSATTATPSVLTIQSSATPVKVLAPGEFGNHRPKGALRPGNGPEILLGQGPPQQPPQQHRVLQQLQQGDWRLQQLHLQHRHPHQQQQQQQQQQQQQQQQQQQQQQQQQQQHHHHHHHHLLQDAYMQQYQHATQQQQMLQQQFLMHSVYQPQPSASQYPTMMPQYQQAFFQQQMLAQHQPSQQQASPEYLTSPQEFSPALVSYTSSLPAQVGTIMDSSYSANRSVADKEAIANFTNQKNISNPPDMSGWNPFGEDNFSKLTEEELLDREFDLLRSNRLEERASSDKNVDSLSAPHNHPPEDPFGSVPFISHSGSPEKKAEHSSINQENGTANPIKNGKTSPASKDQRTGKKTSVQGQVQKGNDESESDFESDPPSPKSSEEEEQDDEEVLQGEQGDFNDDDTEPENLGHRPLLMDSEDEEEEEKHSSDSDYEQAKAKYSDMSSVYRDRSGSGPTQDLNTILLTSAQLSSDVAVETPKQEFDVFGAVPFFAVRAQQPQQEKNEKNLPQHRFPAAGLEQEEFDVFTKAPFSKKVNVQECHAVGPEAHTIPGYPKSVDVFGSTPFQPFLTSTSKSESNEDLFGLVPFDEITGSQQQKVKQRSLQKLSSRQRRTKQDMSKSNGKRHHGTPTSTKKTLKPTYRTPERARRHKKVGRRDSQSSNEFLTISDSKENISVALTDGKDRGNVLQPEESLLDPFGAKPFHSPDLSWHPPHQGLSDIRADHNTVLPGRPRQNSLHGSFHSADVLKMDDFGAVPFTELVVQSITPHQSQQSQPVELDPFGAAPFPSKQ
# Chain of UniProt Q8N6D5 (Q8N6D5 whole entry, looked up): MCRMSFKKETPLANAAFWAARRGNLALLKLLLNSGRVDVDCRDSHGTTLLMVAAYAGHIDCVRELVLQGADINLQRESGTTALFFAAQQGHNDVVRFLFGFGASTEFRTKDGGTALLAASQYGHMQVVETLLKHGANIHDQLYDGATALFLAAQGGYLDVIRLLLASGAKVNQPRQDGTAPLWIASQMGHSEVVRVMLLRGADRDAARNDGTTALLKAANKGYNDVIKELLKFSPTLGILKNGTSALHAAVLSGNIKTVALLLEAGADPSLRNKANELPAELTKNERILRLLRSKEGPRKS
# Chain of UniProt Q13795 (Q13795 whole entry, looked up): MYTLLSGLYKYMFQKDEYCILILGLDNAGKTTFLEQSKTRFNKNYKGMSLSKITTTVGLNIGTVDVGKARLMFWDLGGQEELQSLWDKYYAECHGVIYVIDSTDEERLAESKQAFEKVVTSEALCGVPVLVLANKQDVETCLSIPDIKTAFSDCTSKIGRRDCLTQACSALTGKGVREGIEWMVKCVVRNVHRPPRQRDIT
Target,log2 fold change [1],log2 fold change [2],log2 fold change [3],log2 fold change [4],log2 fold change [5],log2 fold change [6],log2 fold change [7],log2 fold change [8],log2 fold change [9],log2 fold change [10],log2 fold change [11],log2 fold change [12],log2 fold change [13],log2 fold change [14],log2 fold change [15],log2 fold change [16],log2 fold change [17],log2 fold change [18],log2 fold change [19],log2 fold change [20]
ACACB (UniProt O00763),-0.23,0.02,0.108,0.216,0,-0.515 (active),0.066,0.315,0.11,0.027,-0.037,0.01,0.006,-0.065,0.344,0.108,0.012,0.152,0.149,0.06
ACSL4 (UniProt O60488),-0.067,0.001,0,0.049,-0.237,-0.443 (active),0.038,0.098,0.019,0,0.018,-0.051,0.418 (active),-0.002,0.233,0.021,0.104,0.053,0.047,0.034
BMP2K (UniProt Q9NSY1),0.003,0.071,0.559 (active),0.058,-0.028,-0.027,0.085,-0.008,0.023,-0.009,0.01,0.033,-0.017,-0.011,0.126,0.011,0.01,-0.04,0.007,-0.014
ATP23 (UniProt Q9Y6H3),0.091,-0.009,-0.004,-0.043,0.02,-0.136,0.025,-0.014,0.011,-0.01,0.027,-0.013,0.122,0.058,-0.172,0.021,-0.039,-0.031,-0.012,-0.049
ATP13A2 (UniProt Q9NQ11),0.04,0.074,0.007,-0.033,-0.03,-0.511 (active),0.011,0.063,0.044,0.181,0.017,0.009,0.035,0.055,0.001,0.085,-0.037,0.014,-0.044,-0.052
ATG9A (UniProt Q7Z3C6),0,0.081,-0.091,-0.023,-0.056,-0.176,0.06,0.015,-0.003,0.038,-0.019,-0.017,0.038,0.008,-0.018,-0.006,0.019,0.007,0.019,0.045
ATP6V1H (UniProt Q9UI12),-0.011,-0.033,-0.065,0.007,-0.014,-0.241 (active),0.043,-0.002,-0.006,0.028,0.028,-0.016,0.045,0.014,-0.008,-0.004,0.077,0.022,0.03,0.018
ANP32E (UniProt Q9BTT0),0.016,0.019,-0.128,-0.035,-0.067,-0.181,-0.036,0.028,0.082,-0.214,0.041,-0.098,0.091,-0.02,-0.11,0.091,0.035,-0.001,0.112,0.076
ABHD16A (UniProt O95870),-0.039,0.043,-0.026,0.047,0.361 (active),0.656 (active),0.064,-0.009,-0.064,0.012,0.01,-0.084,-0.051,-0.057,0.118,-0.001,-0.036,0.09,0.037,0.008
ARFIP1 (UniProt P53367),-0.034,-0.117,-0.075,-0.104,-0.031,-0.011,-0.029,0.006,0.014,0.164,-0.031,0.042,0.022,-0.006,-0.081,-0.026,0.084,0.045,0.058,0.046
AMFR (UniProt Q9UKV5),-0.083,-0.039,0.07,0.117,-0.034,-0.375 (active),0.12,0.077,-0.011,0.019,-0.013,0.01,-0.029,-0.104,-0.033,0.005,0.009,-0.042,0.086,0.041
ATP6V1C1 (UniProt P21283),-0.102,-0.041,-0.074,0.036,0.039,-0.008,0.052,0.068,0.032,-0.037,0.004,-0.037,-0.024,-0.033,0.131,-0.018,0.057,0.026,0.031,0.062
ANKRD29 (UniProt Q8N6D5),-0.001,-0.18,0.026,-0.057,-0.15,0.007,-0.153,-0.012,0.009,0.024,0.046,0.022,0.027,-0.035,0.371,-0.064,-0.031,-0.073,0.247,-0.124
ARFRP1 (UniProt Q13795),-0.083,0.031,0.02,0.004,-0.041,-0.028,-0.073,0.017,-0.044,0.075,0.138,0.003,0.082,0.069,-0.048,0.033,0,0.046,0.012,-0.015
BUB1B isoform 3 (UniProt O60566),-0.092,-0.039,-0.023,0.106,-0.089,-0.098,0.09,0.11,-0.011,0.017,0.004,-0.031,0.059,-0.014,0.087,0.058,0.14,0.043,0.118,0.034
AGPAT3 isoform 3 (UniProt Q9NRZ7),0.012,0,-0.024,-0.02,-0.001,-0.071,-0.001,0.034,-0.011,0.03,0.019,0,0.016,0.003,-0.076,-0.001,0.043,-0.039,0.008,0.057
